Experimental data: PubChem BioAssay
Active and inactive are the calls of the source. Unless noted, how the calls were made is not given here.

Legend:
[1] = test system: Wnt5a (protein binding on small-molecule microarray); assay: Wnt5a binders on small-molecule microarray, primary screen, biophysical, 635/667 nm fluorescence (AID 1142); details: 635 nm fluorescence, higher = more signal;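 further: fluorescence read at 667 nm with signal to noise per printed feature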
[2] = cell viability in Huh7 cells, primary screen, cytotoxicity control for HCV replication inhibitor project, CellTiter-Glo luminescence, basal, 48 h (AID 1143); details: Huh7 HCV replicon, higher = more signal, called active from +8 up or from −8 down;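 further: Huh7 hepatoma cells carrying a hepatitis C replication reporter with no stimulus; test concentration not given here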
[3] = P. aeruginosa biofilm formation inhibitors, primary screen, PAO1 strain, BacTiter-Glo luminescence, LB-PBS (AID 1144); details: 12 h, higher = more signal
[4] = CREB reporter modulators without forskolin, primary screen, cell-based, PC12, CRE-LacZ reporter, unstimulated (AID 1145); details: no forskolin, luminescence, 4.5 h, higher = more signal, called active from +8 up or from −8 down
[5] = CREB reporter modulators under forskolin, primary screen, cell-based, PC12, CRE-LacZ reporter, forskolin-stimulated (AID 1146); details: luminescence, 4.5 h, higher = more signal, called active from +8 up or from −8 down;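 further: PC12 cells with 6xCRE LacZ reporter stimulated by forskolin 10 µM; beta-galactosidase reporter signal reflecting CREB driven transcription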
[6] = molecular target: Streptavidin (Streptomyces avidinii) (UniProt P22629); assay: streptavidin binders on small-molecule microarray, primary screen, artefact control for SMM compound annotation, biophysical, 635/667 nm fluorescence (AID 1147); details: streptavidin binding, higher = more signal;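 further: signal reflects streptavidin binding to arrayed compounds as a control protein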
Streptavidin (Streptomyces avidinii), sequence (P22629 whole entry, looked up): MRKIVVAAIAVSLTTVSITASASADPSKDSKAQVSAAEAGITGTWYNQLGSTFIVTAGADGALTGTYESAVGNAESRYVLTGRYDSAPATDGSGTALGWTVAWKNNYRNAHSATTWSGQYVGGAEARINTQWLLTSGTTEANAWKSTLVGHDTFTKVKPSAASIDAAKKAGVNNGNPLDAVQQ

[7] = small-molecule binders of probe aInhba, primary screen, biochemical, small-molecule microarray, 635/667 nm fluorescence (AID 1148); details: higher = more signal;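 further: score merges 667nm spot fluorescence with signal-to-noise for antibody binding to printed compounds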
Torsin-1A (Homo sapiens) [8] = molecular target: Torsin-1A (Homo sapiens) (UniProt O14656); assay: torsin A binders from cell lysate, primary screen, small-molecule microarray, wild-type, 635/667 nm (AID 1149); details: COS7 hTOR1A-WT lysate, 635 nm fluorescence, higher = more signal
Torsin-1A (Homo sapiens), sequence (O14656 whole entry, looked up): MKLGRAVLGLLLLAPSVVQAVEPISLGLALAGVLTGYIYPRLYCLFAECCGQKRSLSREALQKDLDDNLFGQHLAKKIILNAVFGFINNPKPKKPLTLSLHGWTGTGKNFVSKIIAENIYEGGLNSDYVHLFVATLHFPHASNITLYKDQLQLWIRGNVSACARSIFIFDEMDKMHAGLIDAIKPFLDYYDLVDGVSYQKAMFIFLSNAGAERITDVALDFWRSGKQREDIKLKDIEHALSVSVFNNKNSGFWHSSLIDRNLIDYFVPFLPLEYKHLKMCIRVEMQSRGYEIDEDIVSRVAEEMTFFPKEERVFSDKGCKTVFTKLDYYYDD

Torsin-1A (Homo sapiens) [9] = molecular target: Torsin-1A (Homo sapiens) (UniProt O14656); assay: small-molecule binders of mutant TOR1A in lysate, primary screen, cell lysate, small-molecule microarray, COS7 lysate, 635/667 nm fluorescence (AID 1150); details: COS7 hTOR1A mutant lysate, 635 nm fluorescence, higher = more signal;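 further: score pools 667 nm emission and signal to noise measuring lysate protein binding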
[10] = test system: Sonic hedgehog protein (Shh); assay: small-molecule binders of Shh protein, primary screen, biochemical, small-molecule microarray, 635/667 nm fluorescence (AID 1151); details: small-molecule microarray binding, 635 nm fluorescence; higher = more signal;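 further: Shh protein binding to compounds spotted on small-molecule microarray slides; score combines spot fluorescence intensity with signal-to-noise across triplicate slides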
[11] = E. coli DRC41 culture turbidity changes, primary screen, E. coli filamentation inducer project, strain DRC41, OD650, 48 h (AID 1152);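 further: E. coli MC1000 strain DRC41 lacking acrAB efflux pump and sulA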; details: E. coli DRC41 (acrAB sulA), higher = more signal, called active from +8 up or from −8 down
[12] = small-molecule binders of probe aLefty1, primary screen, biochemical, small-molecule microarray, 635/667 nm fluorescence (AID 1153); details: higher = more signal;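 further: score merges spot fluorescence with signal-to-noise ratio from the scanned slide images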
[13] = PSAC antagonists in infected red cells, primary screen, cell-based, P. falciparum Indochina, OD700, 1 h (AID 1154); details: P. falciparum Indochina infected RBC osmotic lysis, higher = more signal, called active from +8 up or from −8 down
[14] = PSAC antagonists in infected red cells, primary screen, cell-based, P. falciparum Indochina, OD700, 2 h (AID 1155);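 further: lysis reports solute entry through the parasite surface anion channel PSAC; channel blockers reduce lysis of infected cells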; details: P. falciparum Indochina infected erythrocytes, osmotic lysis OD700; higher = more signal, called active from +8 up or from −8 down
[15] = osmotic lysis modulators in infected erythrocytes, primary screen, PSAC antagonist project, cell-based, P. falciparum Indochina, OD700, 3 h (AID 1156); details: higher = more signal, called active from +8 up or from −8 down
[16] = PSAC antagonists in infected red cells, primary screen, cell-based, P. falciparum Indochina, OD700, 18 h (AID 1157); details: P. falciparum Indochina infected erythrocytes, osmotic lysis OD700, 18 h; higher = more signal, called active from +8 up or from −8 down
[17] = modulators of S6 phosphorylation in cells, primary screen, cell-based, A549, cytoblot, luminescence, serum-stimulated (AID 1158); details: A549 phospho-S6 cytoblot, 5 h, higher = more signal;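 further: serum-stimulated A549 lung adenocarcinoma cells; signal is phosphorylated S6 detected by cytoblot immunostaining with HRP secondary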
[18] = molecular target: NADPH oxidase 2 (Homo sapiens) (UniProt P04839); assay: NOX2-dependent H2O2 signal modulators, primary screen, NOX inhibitor project, cell-based, HEK293-NOX2, PMA-stimulated, Amplex Red fluorescence (AID 1159); details: 45 min, higher = more signal, called active from +8 up or from −8 down; further: test concentration not given here
NADPH oxidase 2 (Homo sapiens), sequence (P04839 whole entry, looked up): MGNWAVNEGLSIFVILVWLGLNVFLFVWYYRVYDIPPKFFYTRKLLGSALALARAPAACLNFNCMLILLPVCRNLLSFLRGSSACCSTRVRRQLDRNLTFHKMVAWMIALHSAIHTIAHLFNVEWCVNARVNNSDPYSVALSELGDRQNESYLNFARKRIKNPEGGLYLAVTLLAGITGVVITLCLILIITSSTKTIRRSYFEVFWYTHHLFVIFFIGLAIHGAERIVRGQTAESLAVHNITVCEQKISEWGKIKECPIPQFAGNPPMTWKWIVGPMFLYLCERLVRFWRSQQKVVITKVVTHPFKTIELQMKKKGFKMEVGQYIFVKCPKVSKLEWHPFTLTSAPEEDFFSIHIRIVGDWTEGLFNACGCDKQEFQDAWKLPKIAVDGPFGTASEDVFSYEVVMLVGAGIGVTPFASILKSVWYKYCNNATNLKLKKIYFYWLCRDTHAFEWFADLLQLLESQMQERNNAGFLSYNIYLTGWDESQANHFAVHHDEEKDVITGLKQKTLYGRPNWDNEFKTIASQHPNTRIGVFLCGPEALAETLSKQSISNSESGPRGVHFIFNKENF

[19] = molecular target: NADPH oxidase 4 (Homo sapiens) (UniProt Q9NPH5); assay: NOX4-dependent H2O2 signal modulators, primary screen, NOX inhibitor project, cell-based, HEK293-NOX4, tetracycline-induced, Amplex Red fluorescence (AID 1160); details: 45 min, higher = more signal, called active from +8 up or from −8 down
NADPH oxidase 4 (Homo sapiens), sequence (Q9NPH5 whole entry, looked up): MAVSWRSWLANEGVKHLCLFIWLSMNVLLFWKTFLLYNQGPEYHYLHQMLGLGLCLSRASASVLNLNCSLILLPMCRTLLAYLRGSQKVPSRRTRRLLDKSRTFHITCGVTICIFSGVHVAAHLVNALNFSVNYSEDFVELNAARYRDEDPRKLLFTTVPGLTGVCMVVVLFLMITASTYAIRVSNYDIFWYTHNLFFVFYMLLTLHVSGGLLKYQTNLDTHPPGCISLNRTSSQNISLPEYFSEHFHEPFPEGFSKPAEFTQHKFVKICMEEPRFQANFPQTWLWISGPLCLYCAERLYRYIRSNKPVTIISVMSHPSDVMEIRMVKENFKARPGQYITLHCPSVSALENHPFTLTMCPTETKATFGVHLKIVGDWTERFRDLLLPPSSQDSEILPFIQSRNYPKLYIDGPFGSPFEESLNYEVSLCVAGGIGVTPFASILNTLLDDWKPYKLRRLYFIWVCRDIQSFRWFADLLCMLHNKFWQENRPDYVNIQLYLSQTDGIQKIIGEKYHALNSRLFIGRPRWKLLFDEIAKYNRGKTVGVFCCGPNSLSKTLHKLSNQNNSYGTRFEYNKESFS

[20] = molecular target: NADPH oxidase 5 (Homo sapiens) (UniProt Q96PH1); assay: NOX5-dependent H2O2 signal modulators, primary screen, NOX inhibitor project, cell-based, HEK293-NOX5, Amplex Red fluorescence (AID 1161); details: HEK293-NOX5, ionomycin, 45 min, higher = more signal
NADPH oxidase 5 (Homo sapiens), sequence (Q96PH1 whole entry, looked up): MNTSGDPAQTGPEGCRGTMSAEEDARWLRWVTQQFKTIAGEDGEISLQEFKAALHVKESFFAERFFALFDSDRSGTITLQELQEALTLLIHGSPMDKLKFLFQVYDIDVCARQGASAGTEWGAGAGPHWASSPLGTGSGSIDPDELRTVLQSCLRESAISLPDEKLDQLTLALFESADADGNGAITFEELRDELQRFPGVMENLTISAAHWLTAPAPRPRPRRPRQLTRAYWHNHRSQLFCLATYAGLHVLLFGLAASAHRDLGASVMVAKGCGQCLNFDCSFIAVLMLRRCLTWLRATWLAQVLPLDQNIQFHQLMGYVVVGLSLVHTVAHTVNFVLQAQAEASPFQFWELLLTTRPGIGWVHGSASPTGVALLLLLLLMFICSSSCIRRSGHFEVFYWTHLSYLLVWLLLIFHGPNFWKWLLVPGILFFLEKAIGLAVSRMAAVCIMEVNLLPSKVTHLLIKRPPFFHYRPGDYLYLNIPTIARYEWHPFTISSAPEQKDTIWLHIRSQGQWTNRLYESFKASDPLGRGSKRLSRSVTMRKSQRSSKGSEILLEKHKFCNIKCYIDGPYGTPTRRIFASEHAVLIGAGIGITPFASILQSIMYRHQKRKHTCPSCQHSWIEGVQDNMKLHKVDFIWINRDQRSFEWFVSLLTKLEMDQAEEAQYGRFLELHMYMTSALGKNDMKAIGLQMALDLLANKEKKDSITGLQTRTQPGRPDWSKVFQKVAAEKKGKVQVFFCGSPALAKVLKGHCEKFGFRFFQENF

| SMILES | composite z-score [1] | z-score [2] | z-score [3] | z-score [4] | z-score [5] | composite z-score [6] | composite z-score [7] | composite z-score (Torsin-1A (Homo sapiens) [8]) | composite z-score (Torsin-1A (Homo sapiens) [9]) | composite z-score [10] | z-score [11] | composite z-score [12] | z-score [13] | z-score [14] | z-score [15] | z-score [16] | z-score [17] | z-score [18] | z-score [19] | z-score [20] |
| --- | --- | --- | --- | --- | --- | --- | --- | --- | --- | --- | --- | --- | --- | --- | --- | --- | --- | --- | --- | --- |
| CO[C@H]1COC(=O)CC=C[C@@H](C)COC(=O)[C@H]2CCCN2C(=O)CC=C[C@H]1C | 0.203 | 0.0653 (inactive) | 0.106 (inactive) | -0.837 (inactive) | -1.05 (inactive) | -0.547 | -0.108 | 2.24 | 2.95 | 1.79 | 0.694 (inactive) | -0.217 | -0.567 (inactive) | -0.25 (inactive) | -0.521 (inactive) | 0.0572 (inactive) | 0.43 | -0.166 (inactive) | 0.32 (inactive) | 0.364 |
| CCOC(=O)[C@H](Cc1ccccc1)NC(=O)CCC1CC(OC(=O)NCCc2ccc(F)cc2)CC2(CCCC(COC(=O)NCCOc3ccccc3)O2)O1 (stereo not given in full) | 0.424 | -0.715 (inactive) | -0.661 (inactive) | -0.253 (inactive) | 0.327 (inactive) | 0.751 | -0.0762 | 0.227 | 1.11 | 1.23 | -0.558 (inactive) | 0.0594 | -1.41 (inactive) | 0.363 (inactive) | -0.619 (inactive) | 0.272 (inactive) | -0.345 | 1.26 (inactive) | 0.767 (inactive) | 0.471 |
| COC(=O)[C@@H]1CC[C@H](C)[C@@H](c2ccc(Br)cc2)N1C[C@H](O)CN=[N+]=[N-] | -0.106 | -0.999 (inactive) | -1.5 (inactive) | -0.522 (inactive) | -0.369 (inactive) | 0.127 | -0.05 | 0.386 | 0.827 | 0.26 | -0.972 (inactive) | 0.181 | 1.04 (inactive) | 0.852 (inactive) | 0.48 (inactive) | 0.541 (inactive) | 0.928 | -0.855 (inactive) | -1.08 (inactive) | -0.0951 |
| CCOC(=O)[C@H](Cc1ccccc1)NC(=O)CCC1CC(OC(=O)NCc2cccc3ccccc23)CC2(CCCC(COC(=O)NCC3CCCCC3)O2)O1 (stereo not given in full) | 0.297 | -0.213 (inactive) | -0.441 (inactive) | -0.343 (inactive) | 0.895 (inactive) | 0.307 | 0.0155 | 0.156 | 0.224 | 0.955 | 0.0278 (inactive) | -0.0662 | 1.78 (inactive) | -0.393 (inactive) | -1.94 (inactive) | -0.611 (inactive) | -0.154 | 0.746 (inactive) | 0.745 (inactive) | 0.517 |
| CC(=O)OC[C@H]1O[C@H](CC=NOC(C)CN2CCCCc3nc(C)c(C)cc32)C=C[C@@H]1OC(C)=O (stereo not given in full) | 0.696 | -0.402 (inactive) | 0.725 (inactive) | -0.157 (inactive) | 0.278 (inactive) | 1.87 | -0.137 | 3.43 | 2.9 | 1.48 | 0.0072 (inactive) | 0.589 | 0.595 (inactive) | 0.324 (inactive) | 0.417 (inactive) | 0.246 (inactive) | -0.626 | -1.69 (inactive) | -0.695 (inactive) | -1.24 |
| COc1ccc2c(c1)O[C@@H](c1cccc(C(F)(F)F)c1)[C@H](O)C2=O | 0.104 | -2.98 (inactive) | -0.837 (inactive) | 2.27 (inactive) | -0.892 (inactive) | 0.562 | -0.0645 | -0.0248 | 0.215 | 0.37 | 0.706 (inactive) | 0.0328 | 2.08 (inactive) | 0.18 (inactive) | 1.19 (inactive) | 0.347 (inactive) | 1.15 | 0.00989 (inactive) | 0.123 (inactive) | -0.44 |
| COc1ccc(O[C@H]2C=C[C@@H](c3ccccc3)O[C@@H]2CO)cc1 | 0.0263 | -1.12 (inactive) | 0.584 (inactive) | -0.617 (inactive) | -0.265 (inactive) | 0.145 | -0.0412 | 0.139 | 0.153 | 0.507 | 0.0426 (inactive) | -0.0501 | 2.91 (inactive) | 1.29 (inactive) | -0.0071 (inactive) | 0.64 (inactive) | -0.781 | -0.242 (inactive) | -0.634 (inactive) | -2.07 |
| CC(C)CON=C1C[C@@H](O)[C@@H](O)[C@@H]2[C@@H]3C(=O)N(Cc4ccccc4)C(=O)[C@@H]3CC[C@H]12 | 0.0659 | -1.75 (inactive) | -1.46 (inactive) | -0.0223 (inactive) | 0.627 (inactive) | -0.682 | -0.212 | 0.0783 | 0.208 | 0.503 | -1.41 (inactive) | -0.249 | 1.12 (inactive) | -1.19 (inactive) | 0.99 (inactive) | -1.6 (inactive) | 0.0105 | 1.48 (inactive) | 0.209 (inactive) | 0.588 |
